Source: PubChem BioAssay AID686978 (National Center for Advancing Translational Sciences (NCATS), 2013)
Screen size: about 420,000 compounds; about 64,000 (15%) were called active. Another 27% or so got no clear call; they are omitted. A selection follows. Values without a mark were called inactive. Calls come from the whole dose curve; as a rule, active = well fitted inhibition curve with a large enough effect; inconclusive = small, poorly fitted or top-dose-only effect; inactive = flat fitted curve, though single readings scatter.

Assay: qHTS for Inhibitors of human tyrosyl-DNA phosphodiesterase 1 (TDP1): qHTS in cells in absence of CPT; note: nearly all actives have a fitted effect of over 55% in size
Conditions: DT40 Tdp1-/- hTDP1 cells, no CPT, ATP luminescence, 48 h; activity change, negative = growth inhibition: at 46.2 µM (top of the series)
Outline: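 Chicken DT40 Tdp1-/- cells complemented with human TDP1, screened without camptothecin (DMSO vehicle only), 400 cells/well. Compounds pin-transferred, cells incubated at 37 °C for at least 48 hr. Growth read as ATP-dependent luminescence (CellTiter-Glo, 30 min at RT).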
% is set by controls: 0 for no effect and ±100 for the full control effect; potency is the fitted concentration of half-maximal effect.

SMILES	activity change, negative = growth inhibition [%]	Potency
COc1cc(C(=O)NC2CCN(C)CC2)ccc1Nc1ncc2c(n1)N(C1CCC(O)CC1)CCC(=O)N2C (configuration not stated)	–	16.4 µM (active)
Cc1ccc2[nH]c(=O)c(CN(CC3COCCO3)C(=O)Nc3ccccc3C)cc2c1 (configuration not stated)	-28.1	–
CCCCOP(=O)(c1ccc(N(C)C)cc1)C(O)c1cc(OC)ccc1OC (configuration not stated)	1.13	–
COc1ccc(C)cc1S(=O)(=O)Nc1cccc(Cl)c1Cl	-19.3	–
CSCCNC(=O)c1ccc2nc(Cc3ccccc3F)oc2c1	-0.744	–
Cc1cc(-c2ccc(C)c(S(=O)(=O)NCCCN(Cc3ccccc3)C(C)C)c2)on1	–	13 µM (active)
CCOC(=O)c1cc(-c2nnc(-c3cc(OC)c(OC)c(OC)c3)o2)c(C)nc1C	–	16.4 µM (active)
O=C(COC(=O)c1cnccn1)Nc1cccc2ccccc12	-7.74	–
COC(=O)C1=C(C)NC(=O)/C1=C/c1ccc(CNS(=O)(=O)c2ccc(C)cc2)o1	-16.5	–
CCCC(=O)N=c1sc2cccc(F)c2n1C	-6.66	–
C=CCn1cnc2scc(-c3ccccc3)c2c1=O	-17.8	–
Clc1ccc(CSc2nnc(/C=C/c3ccccc3)o2)c(Cl)c1	4.1	–
COc1ccc(CCNC(=O)C(=O)NCc2ccccc2C)cc1OC	6.43	–
COC(OC)c1ccnc(SCc2ccccc2Cl)n1	-29.6	–
COC(=O)C1=C(c2ccccc2)c2ccccc2S(=O)(=O)N1CC(=O)Nc1ccccc1C(F)(F)F	-26.4	–
Cc1ccc(N2CCN(C(=O)CCc3c(C)nc4c(c3C)c(=O)n(C)c(=O)n4C)CC2)c(C)c1	-19.6	–
CCn1c(Cc2ccccc2)nnc1SCC(=O)Nc1ccccc1	-13	–
COc1cccc(C(=O)NC2=NC(c3ccc(N(C)C)cc3)CC(=O)N2)c1 (configuration not stated)	-24.2	–
CCOC(=O)c1c(NC(=O)/C(C#N)=C/c2ccccc2)sc2c1CCC2	8.89	–
CCCc1nnc(NC(=O)CCC(=O)N2CCN(S(=O)(=O)c3ccc(OC)cc3)CC2)s1	-9.79	–
CC1(c2ccc3ccccc3c2)NC(=O)NC1=O (configuration not stated)	-3.58	–
Cc1ccc(OCCNC(=O)CN2C(=O)NC3(CCCC3)C2=O)cc1	-13.8	–
O=C(CSc1ccc(Cl)cc1)NC1CC1	-18.7	–
COc1ccc(NC(=O)c2cc(-c3ccc(C)cc3)on2)cc1	3.31	–
C=CCOC(=O)C1=C(C)NC(C)=C(C(=O)OCC=C)C1c1cccs1	–	18.4 µM (active)
COc1cccc(C(C(=O)NC2CCCC2)N(C(=O)c2ccco2)c2cccc(C(C)=O)c2)c1OC (configuration not stated)	-19.3	–

SMILES	activity change, negative = growth inhibition [%]	Potency
CCOc1ccc(Nc2nc(Cc3nnc(SCC(=O)NC4CCCC4)n3C)cs2)cc1	-12.6	–
CC(OC(=O)CN1C(=O)C2CCCCC2C1=O)C(=O)Nc1ncc(Cl)cc1Cl (configuration not stated)	-9.52	–
COC(=O)c1cc(C(=O)NC(C)C2CC3CCC2C3)cc([N+](=O)[O-])c1 (configuration not stated)	–	20.6 µM (active)
COc1ccc(Nc2cc(=O)n(-c3ccccc3)c3c2c(=O)n(C)c(=O)n3C)cc1	-18.7	–
C=CCN1C(=O)C(Cc2cccc(Cl)c2)S/C1=N/N=C/c1ccco1 (configuration not stated)	-27.6	–
CCOc1ccccc1N(CC)C(=O)c1cc2ccc3cccnc3c2[nH]1	–	5.8 µM (active)
COc1ccc(N2C(=O)CC(SC(C)C)C2=O)cc1 (configuration not stated)	9.41	–
CCN(CC)c1ccc(/C=N/NC(=O)CNC(=O)c2cccnc2)cc1	17.6	–
c1ccc(Nc2nc(-c3ccncc3)cs2)nc1	–	16.4 µM (active)
COc1ccccc1OCC(=O)OCn1c(SC)nnc(C)c1=O	-7.86	–
Cc1noc(COc2ccccc2OCC(O)CNC(C)(C)C)n1 (configuration not stated)	-16.8	–
O=C(CN1C(=O)COc2ccccc21)NCCN1CCc2ccccc2C1	4.11	–
NNC(=O)c1cccc(COCC(F)(F)C(F)F)c1	0.0307	–
Cc1ccc(S(=O)(=O)N(CCc2ccccc2)c2ccc3c(c2)C2CC3CCN2C(=O)OCc2ccccc2)cc1 (configuration not stated)	–	9.2 µM (active)
CC(=O)c1sc(NC(=O)c2cccc3ccccc23)nc1C	-15.2	–
O=c1c(CCc2ccccc2)nc2cnc(N3CCNCC3)nc2n1Cc1cccs1	-1.32	–
C[C@H](CO)N1C[C@H](C)[C@@H](CN(C)C(=O)c2cccc(F)c2)Oc2cc(-c3cncnc3)ccc2S1(=O)=O	9.26	–
Cc1ccc(-n2nc3c(c2NC(=O)c2ccc4c(c2)OCO4)CSC3)c(C)c1	-6.86	–
C[C@H]1CN([C@@H](C)CO)C(=O)Cc2cc(NS(C)(=O)=O)ccc2O[C@@H]1CN(C)CC1CC1	-11	–
CC(C)C(=O)Nc1ccc2c3c(cccc13)CC2	-15.8	–
COc1ccc(F)cc1C(=O)COC(=O)c1n[nH]c(=O)c2ccccc12	15.4	–
O=C(COC(=O)c1ccccc1)Nc1ccccc1Sc1ccccc1	-7.36	–
CCCC(=O)Nc1ccc2c(c1)nc(CCNC(=O)c1ccco1)n2C	-9.29	–
CCCCN1C(=O)c2[nH]nc(-c3ccccc3O)c2C1c1cccc(OCc2ccccc2)c1 (configuration not stated)	–	18.4 µM (active)
Cc1nc(C)c(C(=O)Nc2cccc(C)c2C)o1	-15.9	–
CC(=O)Nc1cccc(/C(C)=N/NC(=O)c2c(-c3ccccc3Cl)noc2C)c1	–	13 µM (active)
